A selection: hits, their analogues and other compounds. The true share with any hit is near 19%.
HT1080-NT tox = kills 2HG-producing HT-1080-NT fibrosarcoma cells. Potency, µM (titrated, usually from 46.1 µM), for inactives: top-dose activity, negative = less viability, most hits filed as cytotoxic. AID 686970. HT-1080-NT fibrosarcoma viability, CellTiter-Glo ATP luminescence, 48 h. 360,000 tested, 1.6% active;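 further: NT is the 2HG producing partner of a matched IDH1 knockdown line; potency means the concentration at half of the fitted maximal effect; 0% = DMSO-treated cells and -100% = media-only wells without cells; nearly all actives have a fitted effect of over 55% in size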
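Viability by CellTiter-Glo luminescence after 48 h compound exposure at 37C of HT-1080-NT cells (750/well, RPMI, 5% FBS). % activity scaled between DMSO wells and medium-only wells, then curve-fitted and categorized by curve class.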
TDP1 cell noCPT = qHTS for Inhibitors of human tyrosyl-DNA phosphodiesterase 1 (TDP1): qHTS in cells in absence of CPT. DT40 Tdp1-/- hTDP1 cells, no CPT, ATP luminescence, 48 h. Potency, µM (highest dose often 46.2 µM), without a hit: top-dose activity change, negative = growth inhibition, usual class: inhibitors. 420,000 tested, 15% active. AID 686978, 2013; further: potency means the concentration at half of the fitted maximal effect; nearly all actives have a fitted effect of over 55% in size
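Compound effects on proliferation are scored in DT40 Tdp1-/-;hTDP1 cells in the absence of CPT. ATP levels (CellTiter-Glo luminescence) are recorded after a ≥48 hr, 37 °C incubation.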
HT1080 IDH1KD tx = HT-1080 IDH1 knockdown cell toxicity (counter line); HT-1080 IDH1 knockdown viability, ATP luminescence, 48 h; Potency, µM (series often up to 46.1 µM), for inactives: at the top dose activity, negative = toxicity, hits mostly cytotoxic; 360,000 tested, 2% active; AID 686971;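 further: potency means the concentration at half of the fitted maximal effect; 0% = DMSO wells and -100% = cell-free medium wells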
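CellTiter-Glo luminescence after 48 h compound exposure at 37 degrees C of IDH1-knockdown HT-1080 cells in 5% FBS RPMI. %Activity scaled between DMSO wells and cell-free media wells, with curves fitted and assigned curve classes.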
uPA generation = cell surface uPA generation inhibition; 330,000 tested, 0.31% active; cell surface uPA generation assay, qHTS; Potency, µM (titrated, usually from 38.3 µM), for inactives: at the top dose activity change, negative = inhibition, actives largely listed as inhibitors; AID 540303; active means well fitted inhibition curve with a large enough effect; inconclusive means small, poorly fitted or top-dose-only effect; inactive means no such curve, though single readings can be large or run the other way; tested in mouse RAW 264.7 cells; further: potency means the concentration at half of the fitted maximal effect; nearly all actives have a fitted effect of over 55% in size
IL1B secr inh = inhibitors of inflammasome signaling (IL-1 beta secretion). 360,000 tested, 4.7% active. activity change, % at 57.5 µM. THP-1 LPS/ATP IL-1B secretion, AlphaLISA, 16 h; hits give low values; in the data active means activity change below about -50%; inconclusive means mostly about -30% to -49%
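THP-1 cells pretreated 1 hr with compounds (up to 57.5 uM final), then stimulated with LPS (250 ng/mL final) plus ATP (1.25 mM final); secreted IL-1B measured by AlphaLISA after 16 hr, decreased signal indicating inhibition.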
DT40 TDP1 CPT = growth inhibition of DT40 Tdp1-/-;hTDP1 cells with camptothecin (screen for TDP1 inhibitors); chicken DT40 Tdp1-/-;hTDP1 cells + 20 nM CPT, ATP luminescence, 48 h; Potency, µM (top dose mostly 46.2 µM), without a hit: at the highest dose activity change, negative = growth inhibition, hits mostly inhibitors; 420,000 tested, 12% active; AID 686979; further: potency means the concentration at half of the fitted maximal effect; nearly all actives have a fitted effect of over 55% in size
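Cell growth measured by CellTiter-Glo luminescence after a minimum 48 h, 37 C compound exposure with 20 nM CPT in Tdp1-knockout DT40 cells stably expressing hTDP1, seeded 400/well; qHTS titration format.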
* = called active by the depositor. Unless noted, the call rests on the fitted dose curve; in most records, active means well fitted curve in the direction sought with a large enough effect; inconclusive means small, poorly fitted or top-dose-only effect, or another doubt; inactive means no such curve, though single readings can be large; an effect the other way counts as inactive or inconclusive. Unless noted, on the % scale 0 is the no-effect control and ±100 the full control effect.

For CCCn1c(SCC(=O)N2CCN(c3ccc(OC)cc3)CC2)nc2c1c(=O)n(C)c(=O)n2C the results were HT1080-NT tox -0.3%, TDP1 cell noCPT 16.4µM*, HT1080 IDH1KD tx -10.0%, uPA generation 2.4%, IL1B secr inh 57.1 and DT40 TDP1 CPT 18.4µM*.
Screening CCCCN(C)c1c(C)nc2ccc(C(=O)Nc3ccc(OC)c(OC)c3)cn12 returned HT1080-NT tox 1.3%, TDP1 cell noCPT 14.6µM*, HT1080 IDH1KD tx -10.0%, IL1B secr inh 0.7 and DT40 TDP1 CPT inconclusive.
For CCCCN(C)c1c(C)nc2ccc(C(=O)Nc3cc(-c4ccccc4)ccc3OC)cn12 the results were HT1080-NT tox inconclusive, TDP1 cell noCPT 16.4µM*, HT1080 IDH1KD tx inconclusive, IL1B secr inh inconclusive and DT40 TDP1 CPT 13µM*.
CCCCc1nc2cc(C(=O)N(C)C3CCOCC3)ccc2o1 was read as HT1080-NT tox 11.3%, TDP1 cell noCPT -1.1%, HT1080 IDH1KD tx 9.2%, uPA generation -0.1%, IL1B secr inh 8.8 and DT40 TDP1 CPT -9.7%.
O=C(c1ccnc(-n2cnnn2)c1)N1CCOc2ccc(C(O)CCc3ccccc3)cc2C1 (configuration not stated) was read as TDP1 cell noCPT -18.8% and DT40 TDP1 CPT -28.7%.
Screening CCOc1cc(CNCc2cccnc2)cc(Br)c1OCC(N)=O returned HT1080-NT tox -2.7%, TDP1 cell noCPT -4.3%, HT1080 IDH1KD tx 6.3%, uPA generation 0.1%, IL1B secr inh 23.3 and DT40 TDP1 CPT -6.6%.
Screening Cc1nc(SCC(=O)N2CCN(c3ccccc3)CC2)n[nH]1 returned HT1080-NT tox 9.2%, TDP1 cell noCPT 3.1%, HT1080 IDH1KD tx 3.8%, uPA generation 4.9%, IL1B secr inh -16.2 and DT40 TDP1 CPT 3.0%.
Screening Cc1oc2c(cc(NS(=O)(=O)c3ccc(C(C)C)cc3)c3ccccc32)c1C(=O)OCc1ccccc1 returned TDP1 cell noCPT inconclusive and DT40 TDP1 CPT 20.6µM*.
Screening COc1ccc(C(=O)Oc2ccc3oc(=O)sc3c2)cc1 returned HT1080-NT tox -1.4%, TDP1 cell noCPT inconclusive, HT1080 IDH1KD tx 2.0%, uPA generation -6.5%, IL1B secr inh -5.9 and DT40 TDP1 CPT 13µM*.
Screening NNC(=O)c1cc(-c2ccco2)[nH]n1 returned HT1080-NT tox -4.1%, TDP1 cell noCPT -13.0%, HT1080 IDH1KD tx 0.0%, uPA generation -8.7%, IL1B secr inh -11.8 and DT40 TDP1 CPT -17.4%.
`CC(=O)NNC(=O)c1csc(-c2csc(C)n2)n1` gave HT1080-NT tox 18.4%, TDP1 cell noCPT 3.6%, HT1080 IDH1KD tx 2.0%, uPA generation 0.2%, IL1B secr inh 3.8 and DT40 TDP1 CPT 3.9%.
Screening COc1ccc([C@H]2CC(=O)C=C(c3cccc(Br)c3)C2)cc1 returned HT1080-NT tox -5.5%, TDP1 cell noCPT inconclusive, HT1080 IDH1KD tx -1.0%, uPA generation -2.6%, IL1B secr inh -17.8 and DT40 TDP1 CPT inconclusive.
Cc1ccn2c(NC3CCCC3)c(-c3cccs3)nc2c1 was read as HT1080-NT tox -5.7%, TDP1 cell noCPT 23.1µM*, HT1080 IDH1KD tx -4.4%, uPA generation 1.2%, IL1B secr inh -11.7 and DT40 TDP1 CPT 14.6µM*.
CCN(CC)CCCN(Cc1cc2cc3c(cc2[nH]c1=O)OCO3)C(=S)NC was read as HT1080-NT tox 21.7%, TDP1 cell noCPT -1.1%, HT1080 IDH1KD tx 10.2%, uPA generation 2.5%, IL1B secr inh -2.2 and DT40 TDP1 CPT 19.8%.
For CN(C(=O)c1cccc(NC(=O)Cc2ccc(NC(=O)C3CCN(C(=O)C4CC4)CC3)cc2)c1)C1CCCC1 the results were HT1080-NT tox -12.4%, TDP1 cell noCPT -13.8%, HT1080 IDH1KD tx -6.5%, uPA generation 6.1%, IL1B secr inh -6.7 and DT40 TDP1 CPT -13.3%.
OCC1CSC(=S)N1Cc1ccccc1 (configuration not stated) was read as HT1080-NT tox inconclusive, TDP1 cell noCPT inconclusive, HT1080 IDH1KD tx 21.1%, IL1B secr inh 5.0 and DT40 TDP1 CPT inconclusive.
`O=C(NC1CCCCC1)c1ccc(CSc2nc3cccnc3n2Cc2ccccc2F)cc1` gave TDP1 cell noCPT 20.6µM* and DT40 TDP1 CPT inconclusive.
Screening c1cc2c(cc1-c1cnc3n1CCC3)OCCO2 returned HT1080-NT tox inconclusive, TDP1 cell noCPT inconclusive, HT1080 IDH1KD tx inconclusive, uPA generation inconclusive, IL1B secr inh -29.4 and DT40 TDP1 CPT 18.4µM*.
COc1ccccc1CNC(=O)Cn1ncn2c(cc3sccc32)c1=O was read as TDP1 cell noCPT -15.2% and DT40 TDP1 CPT 6.0%.
`COc1ccc(N=Nc2c(C)n[nH]c2C)cc1` gave HT1080-NT tox -13.4%, TDP1 cell noCPT -13.0%, HT1080 IDH1KD tx -5.7%, uPA generation -1.4%, IL1B secr inh -27.6 and DT40 TDP1 CPT -13.9%.
For Cc1ccc(NN2C(=O)C=CC2=O)cc1 the results were HT1080-NT tox 14.7%, TDP1 cell noCPT -10.9%, HT1080 IDH1KD tx 15.0%, uPA generation -0.5%, IL1B secr inh 9.0 and DT40 TDP1 CPT -0.1%.
Screening COc1ccc(NC(=O)c2cccc3c(-c4cccnc4)coc23)cc1 returned HT1080-NT tox inconclusive, TDP1 cell noCPT 20.6µM*, HT1080 IDH1KD tx 1.8%, IL1B secr inh -2.7 and DT40 TDP1 CPT 11.6µM*.
For O=C(Cn1nnc(-c2ccccc2)n1)N/N=C/c1cccc([N+](=O)[O-])c1O the results were HT1080-NT tox -3.5%, TDP1 cell noCPT 20.6µM*, HT1080 IDH1KD tx inconclusive, uPA generation -12.7%, IL1B secr inh 124.4 and DT40 TDP1 CPT inconclusive.
O=C(CC1NCCc2ccccc21)Nc1ccccc1 (configuration not stated) was read as HT1080-NT tox -18.2%, TDP1 cell noCPT 4.4%, HT1080 IDH1KD tx 4.0%, uPA generation 1.5%, IL1B secr inh -7.6 and DT40 TDP1 CPT 3.1%.
`CC(=O)C[n+]1cccc2cc(Cl)ccc21` gave TDP1 cell noCPT -28.1% and DT40 TDP1 CPT -19.3%.
Screening Cc1ccc(C(=O)c2c(C)oc3c2C(=O)C(=O)c2ccccc2-3)cc1 returned HT1080-NT tox inconclusive, TDP1 cell noCPT 2.59µM*, HT1080 IDH1KD tx inconclusive, uPA generation -17.0%, IL1B secr inh -121.0* and DT40 TDP1 CPT 2.06µM*.
CC[C@@]1(O)C(=O)OCc2c1cc1n(c2=O)Cc2cc3c([N+](=O)[O-])cccc3nc2-1 was read as TDP1 cell noCPT 0.211µM* and DT40 TDP1 CPT 0.0335µM*.
Screening O=C(NC(=S)NN1CCCCC1c1cccnc1)c1ccc(Br)cc1 (configuration not stated) returned HT1080-NT tox -14.7%, TDP1 cell noCPT -21.6%, HT1080 IDH1KD tx -2.4%, uPA generation -3.6%, IL1B secr inh -54.5* and DT40 TDP1 CPT -16.6%.

Source: PubChem BioAssay
